Results filed as inconclusive are left out. The source made the active and inactive calls. The call rests on the fitted dose curve; in most records, active means well fitted cell-killing curve with a large enough effect; inconclusive means small, poorly fitted or top-dose-only effect, or effect the other way; inactive means no such curve, though single readings can be large or run the other way.
Potency means the concentration at half of the fitted maximal effect.

A short description of this assay: Quantitative High-Throughput drug screen in 47 multiple myeloma cell lines against the NCATS MIPE library collection: JJN3_DSMZ cell viability assay (AID 1918966; further: nearly all actives have a fitted effect of over 50% in size). The settings on record: JJN3 myeloma cells viability, CellTiter-Glo ATP, 48 h; series mostly up to 45.8 µM. An excerpt:
PI: Beverly A. Mock Ph.D.
Laboratory of Cancer Biology and Genetics,
Center for Cancer Research, National Cancer Institute,
National Institute of Health, Bethesda, Maryland
Drug resistance and disease progression are common in multiple myeloma (MM) patients, underscoring the need for new therapeutic combinations. […] We hypothesized that effective combinations would reduce MYC expression and enhance p16 activity. […] These preclinical data identify potentially useful drug combinations for evaluation in drug-resistant MM and reveal potential mechanisms of combined drug sensitivity.
Described herein is the primary MIPE qHTS used to cherrypick compounds. Validated compounds were then further tested for potential synergistic activiy.
[1] Peat TJ, Gaikwad SM, Dubois W, Gyabaah-Kessie N, Zhang S, Gorjifard S, Phyo Z, Andres M, Hughitt VK, Simpson RM, Miller MA, Girvin AT, Taylor A, Williams D, D'Antonio N, Zhang Y, Rajagopalan A, Flietner E, Wilson K, Zhang X, Shinn P, Klumpp-Thomas C, McKnight C, Itkin Z, Chen L, Kazandijian D, Zhang J, Michalowski AM, Simmons JK, Keats J, Thomas CJ, Mock BA. Drug combinations identified by high-throughput screening promote cell cycle transition and upregulate Smad pathways in myeloma. Cancer Lett. 2023 Aug 1;568:216284. doi: 10.1016/j.canlet.2023.216284. Epub 2023 Jun 24. PMID: 37356470; PMCID: PMC10408729.
SEQUENCE No. (e.g., 1, 2, 3, etc.); […] (e.g., Cells, Incubation, Reagent, etc.); VALUE and DESCRIPTION.
1; Cells; 5 uL; white, solid bottom 1536-well Greiner assay plate.
2; Compounds; 23 nL; Kalypsis pin tool (Wako USA) equipped with a 1536-well pin head to transfer to the assay plates.
3; Incubation; 48 hours; 37C incubation.
4; Reagent;5uL; CellTiter Glo (Promega).
5; Detector; 425V; Luminescence; Viewlux PerkinElmer.
NOTES (numbers refer to Sequence numbers above)
1. The cell-based screening methods employed in this study were like those previously published. Briefly, the corresponding myeloma cell lines were screened in 1,536-well plates with 500 cells, 5-uL per well for inhibition of cell viability (assessed by measuring ATP levels with CellTiterGlo).
2. NCATS MIPE 4.0 library of approved and investigational drugs were added using the Kalypsis pin tool. Wells treated with DMSO only for 100% viability and media only wells for 0% viability were used as controls.
3. The assay plates were covered and incubated for 48 hours in a 37C, 5% CO2 incubator with controlled humidity.
4. After 48 hours, CellTilter-GloTM luminescent substrate mix (Promega) reagent was added to the assay plate and plates we incubated for 5 min at room temperature.
5. Signal was measured as median relative luminescence units on a ViewLux (PerkinElmer) multiplate reader.
[1] Heske CM, Davis MI, Baumgart JT, Wilson K, Gormally MV, Chen L, Zhang X, Ceribelli M, Duveau DY, Guha R, Ferrer M, Arnaldez FI, Ji J, Tran HL, Zhang Y, Mendoza A, Helman LJ, Thomas CJ. Matrix Screen Identifies Synergistic Combination of PARP Inhibitors and Nicotinamide Phosphoribosyltransferase (NAMPT) Inhibitors in Ewing Sarcoma. Clin Cancer Res. 2017 Dec 1;23(23):7301-7311. doi: 10.1158/1078-0432.CCR-17-1121. Epub 2017 Sep 12. PMID: 28899971; PMCID: PMC6636827.
For `CC(C)C[C@H](CC(=O)O)C(=O)N[C@@H](Cc1c[nH]c2ccccc12)C(=O)N[C@@H](C)c1ccccc1`, the Potency entry was “inactive”.

Take `c1ccc2c(Cc3c[nH]c4ccccc34)c[nH]c2c1`: the Potency is 26.4 µM (active).

In the case of `O=c1cc(N2CCOCC2)oc2c(-c3cccc4c3sc3ccccc34)cccc12`, the Potency was 14.8 µM (active).

On to `c1cc(-c2sc(-c3ccncc3)c(-c3ccncc3)c2-c2ccncc2)ccn1`, for which the Potency is 16.6 µM (active).

For the molecule `CN(C)Cc1ccc(-c2nc3cccc4c3n2CCNC4=O)cc1`, the Potency is 18.7 µM (active).

For the molecule `CC(C(=O)O)c1ccc(-c2ccccc2)c(F)c1` (stereo not given), the Potency result was “inactive”.

In the case of `CC(C)OC(=O)C(C)(C)Oc1ccc(C(=O)c2ccc(Cl)cc2)cc1`, the Potency is 16.6 µM (active).

For the molecule `COc1ccc(-c2oc3c(CC=C(C)C)c(OC4O[C@H](CO)[C@@H](O)[C@H](O)[C@@H]4O)cc(O)c3c(=O)c2OC2O[C@@H](C)[C@H](O)[C@@H](O)[C@@H]2O)cc1` (stereo not given in full), the Potency is 18.7 µM (active).

Consider `CC(=O)O[C@]1(C(C)=O)CC[C@@H]2[C@@H]3C[C@H](C)C4=CC(=O)CC[C@]4(C)[C@H]3CC[C@@]21C`, for which the Potency is 20.9 µM (active).

With `CCn1c(C(=O)N(C2CC2)C2CC2)cc2c3c(ncn3C)c(Nc3cc(C)n(C)n3)nc21`, the Potency was 20.9 µM (active).

Turning to `Cc1ccc(Nc2cc(-c3cccc(N4C(=O)c5ccccc5C4=O)c3)ncn2)cc1NS(C)(=O)=O`, the Potency was 18.7 µM (active).

As for `O=C(Nc1ccccc1-c1cn2c(CN3CCNCC3)csc2n1)c1cnc2ccccc2n1`, the Potency is 9.35 µM (active).

For `Oc1ccc(C2=Cc3ccc(O)cc3OC2)cc1`, the Potency is 1.48 µM (active).

With `CC1(C)O[C@H]2C[C@@H]3[C@H]4CCC5=CC(=O)C=C[C@]5(C)[C@@]4(F)[C@@H](O)C[C@]3(C)[C@]2(C(=O)CO)O1`, the Potency entry was “inactive”.

For the molecule `C=C1C(=O)OC2C=C(C)CCC=C(C)CCC12` (stereo not given), the Potency was 16.6 µM (active).

Regarding `Cc1c(O)cccc1C(=O)N[C@@H](CSc1ccccc1)[C@H](O)CN1C[C@H]2CCCC[C@@H]2C[C@@H]1C(=O)NC(C)(C)C`, the Potency was 18.7 µM (active).

`CCC(CC)[C@H](NC(C)=O)[C@@H]1[C@H](O)[C@@H](C(=O)O)C[C@@H]1N=C(N)N`: the Potency entry is “inactive”.

Turning to `O=C1NC(=O)C(=Cc2ccc3nccnc3c2)S1`, the Potency is 8.12 µM (active).

Regarding `CC[C@@]1(O)C[C@H](O[C@H]2C[C@H](N(C)C)[C@H](O[C@H]3C[C@H](O)[C@H](O[C@H]4CCC(=O)[C@H](C)O4)[C@H](C)O3)[C@H](C)O2)c2c(cc3c(c2O)C(=O)c2c(O)cccc2C3=O)[C@@H]1C(=O)OC`, the Potency was 0.296 µM (active).

Turning to `O=c1cc(-c2ccc(O)cc2)oc2cc(O)cc(O)c12`, the Potency was 3.32 µM (active).

Turning to `Nc1nc(F)nc2c1ncn2[C@@H]1O[C@H](COP(=O)(O)O)[C@@H](O)[C@H]1O`, the Potency result is “inactive”.

On to `CCOc1ccc(Nc2nc(-c3c(C)nc4ccccn34)cs2)cc1`, for which the Potency is 5.26 µM (active).

As for `O=C(Nc1cccc(Br)c1)c1cccc(S(=O)(=O)N2CCCCCC2)c1`, the Potency is 20.9 µM (active).

As to `CC(C)(C)Cn1c(N)nc2ccc(-c3[nH]c(C(C)(C)C)nc3-c3ccc(F)cc3)nc21`, the Potency was 20.9 µM (active).

On to `O=C(O)[C@H]1O[C@H](Oc2cc3oc(-c4ccccc4)cc(=O)c3c(O)c2O)[C@H](O)[C@@H](O)[C@H]1O`, for which the Potency is 13.2 µM (active).

Turning to `CC1CCC(C(=O)N(c2cc(C#CC(C)(C)C)sc2C(=O)O)C2CCC(O)CC2)CC1` (stereo not given), the Potency was 18.7 µM (active).

For the molecule `CCC(=O)O[C@]1(C(=O)CO)CC[C@H]2[C@@H]3CCC4=CC(=O)CC[C@]4(C)[C@@H]3CC[C@@]21C`, the Potency entry was “inactive”.

As for `CN(C)C1CCN(C(=O)c2ccc(NC(=O)Nc3nc(N4CCOCC4)nc(N4CCOCC4)n3)cc2)CC1`, the Potency is 0.0833 µM (active).

Turning to `CS(=O)c1ccc(-c2nc(-c3ccc(F)cc3)c(-c3ccncc3)[nH]2)cc1` (stereo not given), the Potency was 2.15 µM (active).

As for `CC(=O)N(C)C1(c2ccccc2)CCN(CCC[C@]2(c3ccc(Cl)c(Cl)c3)CCCN(C(=O)c3ccccc3)C2)CC1`, the Potency was 18.7 µM (active).

As to `O=C(N[C@@H](c1ccccc1)[C@@H]1CCCCN1)c1cccc(C(F)(F)F)c1Cl`, the Potency result is “inactive”.

For `Cc1ccc(C(C)(O)c2nc3ccccc3s2)c(C)c1` (stereo not given), the Potency result is “inactive”.

For `CC=CCC=CCCC(=O)[C@H]1O[C@@H]1C(N)=O`, the Potency was 16.6 µM (active).

As to `O=C1C(Cl)=C(NCCN2CCOCC2)C(=O)c2ncccc21`, the Potency was 3.72 µM (active).

As to `CO[C@H]1C=CC=C(C)C(=O)NC2=CC(=O)C(NCCN(C)C)=C(C[C@@H](C)C[C@H](OC)[C@@H](O)[C@@H](C)C=C(C)[C@@H]1OC(N)=O)C2=O`, the Potency is 0.0296 µM (active).

As for `COc1cc2c(cc1OC)CN(CCc1ccc(NC(=O)c3cc(OC)c(OC)cc3NC(=O)c3cnc4ccccc4c3)cc1)CC2`, the Potency is 0.526 µM (active).

Take `COc1cc2nc(-c3ccc(N4CCN(C)CC4)cc3)nc(NCCN3CCOCC3)c2cc1OC`: the Potency was 0.0148 µM (active).

With `Cc1nc(N)sc1-c1ccnc(Nc2ccc(N3CCOCC3)cc2)n1`, the Potency was 11.8 µM (active).

With `O=C(O)C=Cc1ccc(O)c(O)c1`, the Potency was 10.5 µM (active).

`COc1ccc(-c2nc(N3CCOCC3)c3sc(CN(C)c4ncc(C(=O)NO)cn4)cc3n2)cn1`: the Potency was 0.0019 µM (active).
